Pf apPOL block – Pf-apPOL DNA polymerase inhibition | Recombinant Pf-apPOL, molecular beacon fluorescence, 1.5 h | inhibition, % at 10 µM | actives 0.25% (n = 210,000)
mHTT-CaM PPI inh – mHTT-calmodulin interaction abrogation; actives 3.6% (n = 190,000); AlphaScreen His-mHTT/GST-CaM binding, luminescence; inhibition, % at 15 µM; P42858; AID 1671202;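 note: 0% = both proteins with DMSO and 100% = one protein alone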
An asterisk follows results filed as active; . = no result shown; + = active, no number. An excerpt weighted towards active compounds, which were near 3.6% of everything screened. Cut-off read from the data, not from the text of the source: active = inhibition above about 50%; inactive = the rest.

SMILES	Pf apPOL block	mHTT-CaM PPI inh
COc1cccc(NC(=O)N2CCC3(CC2)Nc2cc(F)ccc2-n2cccc23)c1	-6	47
CC(=O)N1CCN(C(=O)c2c(C(C)C)nn(-c3ccc(C)cc3)c2C(C)C)CC1	-1	11
O=C(NC(Nc1ccc(Cl)cc1)C(=O)c1ccccc1)c1cccs1 (stereo not drawn)	-3	81*
CCOc1ccc2sc(C=NCc3ccc(OC)cc3)c(O)c2c1	0	55*
Cc1ccc(O)c(N=Cc2ccc(Br)c([N+](=O)[O-])c2)c1	-11	58*
Cc1nc([N+](=O)[O-])cn1-c1nc(-c2ccccc2)cc(C(F)(F)F)n1	3	-6
O=c1oc2cc(OCC(O)Cn3ccnc3)ccc2c2c1CCC2 (stereo not drawn)	0	-4
Cc1cc(N2C(=O)c3ccc(C(=O)O)cc3C2=O)no1	-1	-4
O=C(NCc1ccco1)c1cc(-c2ccc(Br)s2)nc2ccccc12	-4	35
CC1(C)CC(=O)C2=C(C1)N=C1c3ccccc3C(=O)C1C2c1ccc(Br)cc1 (stereo not drawn)	-2	65*
O=C1NN(c2ccccc2)C(=O)/C1=C/c1ccc(-c2ccccc2F)o1	-8	10
O=C(NC(Nc1cccc2cccnc12)C(Cl)(Cl)Cl)c1ccc(Br)cc1 (stereo not drawn)	-10	3
COc1ccc(NC2C3CC4CC(C3)CC2C4)cc1OC (stereo not drawn)	-3	62*
O=C(NCC1CCCO1)c1nn2c(C(F)(F)F)cc(-c3ccccc3)nc2c1Cl (stereo not drawn)	-1	4
FC(F)(F)c1cccc(CSc2cc(N3CCCC3)ncn2)c1	-14	-43
O=C(Nc1cc(Cl)cc(Cl)c1)c1cc(S(=O)(=O)NCc2ccco2)ccc1F	-6	11
O=C(CN(C1CCCCC1)S(=O)(=O)c1ccccc1)N1CCCCCC1	46	2
COc1cccc2c1OC1(CCCCC1)N1N=C(c3cccs3)CC21 (stereo not drawn)	-24	43
O=C(CC(c1ccccc1)c1ccccc1)NCCn1nc(-c2ccc(F)cc2)ccc1=O	-13	95*
CC(=O)c1cc(C#N)c(SC/C=C/c2ccccc2)nc1C	-19	97*
CC1=Nc2ccccc2C1=Cc1c(O)n(-c2ccc(C)cc2)c(=O)[nH]c1=O	-44	12
CCC(C)NS(=O)(=O)c1ccc2[nH]c3c(c2c1)CCCC3 (stereo not drawn)	-2	27
O=C(Nc1ccccc1)N1CCc2[nH]cnc2C1c1ccncc1 (stereo not drawn)	1	1
O=C(Cc1nc(-c2cnccn2)n[nH]1)NCc1ccccc1	4	24
O=[N+]([O-])c1cc(C(F)(F)F)cc([N+](=O)[O-])c1Sc1nnnn1-c1ccccc1	4	100*
SMILES	Pf apPOL block	mHTT-CaM PPI inh
O=C(CCNS(=O)(=O)c1ccc(Cl)cc1)N1CCC2(CC1)OCCO2	-2	2
CC(=O)NC1=NC(=O)/C(=C/c2ccc(F)cc2)S1	-4	-6
CC(C)c1ccc(NCCC(=O)c2ccc([N+](=O)[O-])cc2)cc1	-1	56*
CCN(CC)c1ccc(CNc2ccc3c(c2)ncn3C)cc1	-2	84*
CC(C)S(=O)(=O)c1ccc(CC(=O)Nc2cccc(Br)c2)cc1	-2	-17
O=C(c1ccccc1)N1CCC(CCNS(=O)(=O)c2ccc(F)c(Cl)c2)CC1	1	22
O=C(NCCCn1ccnc1)c1cc(-c2ccc(Cl)s2)nc2ccccc12	3	50*
Oc1ccccc1C=Nc1cccc(N=Cc2ccccc2O)c1	-3	71*
CCOc1cc(C(=O)Nc2ccc3oc(-c4cccnc4)nc3c2)cc(OCC)c1OCC	4	4
O=C(NCc1ccccc1)N1CCC2(CC1)Nc1ccccc1-n1cccc12	-2	71*
CCOCn1cc(NC(=S)NCc2ccco2)cn1	.	-2
Clc1ccc(N2CCN(Cc3ccsc3)CC2)cc1	2	6
O=S(=O)(c1ccc(-c2csc(=Nc3ccc(F)cc3)n2CCCO)cc1)N1CCOCC1	-2	47
CCn1cnc2ccc(-c3noc(Cc4c[nH]c5ccccc45)n3)cc21	-5	99*
CC1=Nc2cc(C(=O)NCCN3CCOCC3)ccc2Sc2ccc(Cl)cc21	-20	39
N=C1S/C(=C\c2ccc(-c3ccc(F)c(Cl)c3)o2)C(=O)N1c1nonc1N	0	51*
CC(=O)N(C1=C(N(C)C)C(=O)c2ccccc2C1=O)c1cccc(Cl)c1	-7	18
Cc1ccc2[nH]cc(CCN3CC(C(=O)Nc4ccc(F)c(Cl)c4)CC3=O)c2c1 (stereo not drawn)	1	54*
Cc1ccc(S(=O)(=O)Nc2ccc3[nH]cc(Cl)c3c2)cc1	3	.
Cc1cc2n(n1)CCC(=O)N2CCCC(=O)NC1CCN(Cc2ccccc2)CC1	-3	-2
Cc1nc(-c2nnc(-c3ccc(C(F)(F)F)cc3)o2)cs1	-4	.
CN(C)C(=O)c1cc2c(s1)CCC(C(=O)Nc1cccc(Cl)c1)C2 (stereo not drawn)	-6	2
CCCc1ccc(OCC(O)CN2CCCC2)cc1 (stereo not drawn)	-1	-3
Cc1cc(N2CCCCC2)c(F)cc1[N+](=O)[O-]	1	0
COc1ccc(Oc2coc3c(CN4CCCCCC4)c(O)ccc3c2=O)cc1	-3	97*
SMILES	Pf apPOL block	mHTT-CaM PPI inh
CCOC(=O)C1CCN(Cc2cn3cc(F)ccc3n2)CC1	-4	-12
COc1cc(S(=O)(=O)NCc2ccccc2)c(OC)cc1Br	-2	-13
COCCN=C1Nc2ccccc2NC12CCCN(C(=O)c1ccc(OC)c(OC)c1)C2 (stereo not drawn)	-1	6
COc1cccc(CNC(=O)C2CC(=O)N(c3cccc(NC(C)=O)c3)C2)c1 (stereo not drawn)	-2	-5
COc1ccccc1C(=O)Nc1ccc(O)c(-c2nc3cc(C)ccc3o2)c1	2	-3
O=C(c1ccc(OCC2CCCN(C(=O)C3CCCC3)C2)cc1)N1CCCCC1 (stereo not drawn)	96*	4
Cc1cc(C)cc(C(=O)N2CCCN(Cc3nc4ccccc4o3)CC2)c1	3	34
CC1CC(=O)N(c2ccc(N3CC4(C)CC3CC(C)(C)C4)c([N+](=O)[O-])c2)C1=O (stereo not drawn)	-18	37
CC1=NN(c2ccc(Cl)c(Cl)c2)C(=O)/C1=C/c1ccc(-c2ccc3c(c2)C(=O)OC3)o1	-9	38
COc1ccccc1NS(=O)(=O)c1ccc2[nH]c3c(c2c1)CCCCC3	-2	97*
Cc1[nH]c2ccccc2c1CN1CCc2ccccc2C1	-5	62*
CCC1CN(C(=O)NCCC(C)C)c2ccccc2O1 (stereo not drawn)	0	-21
CN(C)c1ccc2c(c1)OC(N)=C(C#N)C2c1ccc(F)c(Br)c1 (stereo not drawn)	-4	83*
CCOC(=O)/C=C1\CN(Cc2ccc(OC)cc2)S(=O)(=O)c2ccc(C(F)(F)F)cc21	78*	53*
CCOc1ccc2c(c1)-c1c(sn(-c3ccc(OC)cc3)c1=S)C(C)(C)N2	.	94*
O=[N+]([O-])c1cc(S(=O)(=O)Nc2ccc3oc4c(c3c2)CCCC4)ccc1Cl	-9	75*
O=C(/C=C1\Sc2ccccc2N(Cc2ccc(F)cc2)C1=O)NCCc1ccccc1	10	-16
CN(C)C1N(C(=O)c2ccc(Br)cc2)N=C2c3ccccc3S(=O)(=O)N21 (stereo not drawn)	-2	5
